# L3MBTL1 inh – inhibitors of human L3MBTL1; Q9Y468; AlphaScreen L3MBTL1–H3K9me1 peptide binding; Potency, µM (series often up to 57.1 µM), for the others: at the highest dose activity, negative = inhibition, usual class: inhibitors; actives 0.66% (n = 230,000); AID 485360; also: % is scaled to controls: 0 for no effect and ±100 for the full control effect; nearly all actives have a fitted effect of over 60% in size
#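 Displacement of a biotinylated histone H3(1-15) peptide monomethylated at Lys9 (75 nM) from L3MBTL1 (50 nM) was measured by AlphaScreen after a 30 min room-temperature compound incubation; cefsulodin titration served as intraplate control.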
# BAZ2B inh – inhibitors of human BAZ2B bromodomain; Q9UIF8; AlphaScreen BAZ2B-H3K14Ac peptide displacement; Potency, µM (titrated, usually from 114 µM), for inactives: at the highest dose activity change, negative = inhibition, hits mostly inhibitors; actives 4.4% (n = 360,000); also: % is scaled to controls: 0 for no effect and ±100 for the full control effect; nearly all actives have a fitted effect of over 60% in size
#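 In this displacement format the biotinylated H3(5-23) peptide acetylated at Lys14 serves as ligand at 50 nM, with BAZ2B at 50 nM in PBS pH 7.4 containing 0.01% Tween-20. Donor and acceptor beads are 10 ug/mL final.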
# Sfp PPTase inh – Sfp phosphopantetheinyl transferase inhibition; actives 3.5% (n = 310,000); AID 1490; Biochemical Sfp PPTase activity, qHTS; Potency, µM, for the others: largest response in the series, negative = inhibition, hits mostly inhibitors;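 also: the enzyme is Sfp with the accession as filed and its product quenches rhodamine fluorescence; 0% = enzyme reaction without inhibitor and -100% = no enzyme wells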
#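 Reaction rates are the 30-min fluorescence difference (ex 525, em 598 nm) in wells containing 15 nM Sfp, 5 uM rhodamine-CoA and 12.5 uM BHQ-2-YbbR at pH 7.6 with 10 mM MgCl2.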
# G9a block – G9a (human) methyltransferase inhibition | actives 8.8% (n = 350,000) | G9a H3K9 monomethylation, AlphaScreen, 2 h | Q96KQ7 | Potency, µM (top dose mostly 102 µM), for the others: at the top dose activity, negative = inhibition, actives largely listed as inhibitors | AID 504332; also: % is scaled to controls: 0 for no effect and ±100 for the full control effect; nearly all actives have a fitted effect of over 75% in size
# Target sequence (Q96KQ7 913-1193 limits assumed): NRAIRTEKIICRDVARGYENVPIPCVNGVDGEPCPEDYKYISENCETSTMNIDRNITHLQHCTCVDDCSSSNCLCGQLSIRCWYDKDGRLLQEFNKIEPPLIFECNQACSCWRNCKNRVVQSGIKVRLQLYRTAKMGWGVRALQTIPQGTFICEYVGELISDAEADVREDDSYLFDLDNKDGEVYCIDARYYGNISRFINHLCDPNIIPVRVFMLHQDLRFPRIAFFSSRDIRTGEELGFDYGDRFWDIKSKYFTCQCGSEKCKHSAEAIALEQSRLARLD
#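 Methyltransferase reactions run at room temperature for 2 h (20 nM enzyme, 500 nM biotin-H3K9 peptide, 20 uM SAM) after a 15 min compound preincubation; product detected by AlphaScreen beads and anti-H3K9me1 antibody.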
# JMJD2A Tudor inh – inhibitors of human JMJD2A Tudor domain. AlphaScreen JMJD2A-Tudor / H3K4me3 peptide binding. Potency, µM (highest dose often 114 µM), without a hit: top-dose activity change, negative = inhibition, most hits filed as inhibitors. actives 4.4% (n = 390,000). AID 504339; also: % is scaled to controls: 0 for no effect and ±100 for the full control effect; nearly all actives have a fitted effect of over 50% in size
# HP1b binding inh – HP1-beta chromodomain-methylated histone interaction inhibition; Potency, µM (highest dose often 114 µM), without a hit: top-dose activity change, negative = inhibition, actives largely listed as inhibitors; AID 540317; AlphaScreen HP1-beta / biotin-H3K9me3 peptide binding; actives 0.56% (n = 390,000); P83916; also: nearly all actives have a fitted effect of over 70% in size
# Target sequence (P83916 whole entry, looked up): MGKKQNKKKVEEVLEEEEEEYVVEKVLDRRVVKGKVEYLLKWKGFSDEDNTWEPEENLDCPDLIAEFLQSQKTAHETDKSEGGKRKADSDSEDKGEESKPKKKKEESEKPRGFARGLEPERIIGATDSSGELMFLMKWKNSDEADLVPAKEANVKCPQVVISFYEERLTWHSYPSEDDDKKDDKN
#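 HP1-beta protein (50 nM final) preincubated 30 min at room temperature with biotinylated H3(1-18)K9me3 peptide (50 nM) in PBS pH 7.4, 0.01% Tween-20, then compound added for 30 min. AlphaScreen streptavidin donor/nickel chelate acceptor beads (10 ug/mL final), 30 min dark, luminescence read.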
# Numbers without * were called inactive; u = inconclusive; x = not tested or not shown; [ ] = remark or other dose. An excerpt weighted towards active compounds, which were near 12% of everything screened. Calls follow the shape of the dose curve; as a rule, active = well fitted curve in the direction sought with a large enough effect; inconclusive = small, poorly fitted or top-dose-only effect, or another doubt; inactive = no such curve, though single readings can be large; an effect the other way counts as inactive or inconclusive. Potency is read from the fitted curve at half-maximal effect.
SMILES,L3MBTL1 inh,BAZ2B inh,Sfp PPTase inh,G9a block,JMJD2A Tudor inh,HP1b binding inh
COc1cc2c(cc1OC)C(c1ccc(O)cc1)NCC2 (stereo unspecified),x,-16%,12%,18%,-5%,26%
COc1ccc(/C=C2\CN(Cc3ccccc3)C/C(=C\c3ccc(OC)cc3OC)C2=O)c(OC)c1,-26%,25µM*,u,14µM*,u,u
Cc1ccc(CCNC(=O)Cn2c(-c3cccs3)cc3ccccc32)cc1,x,1%,x,-5%[59 µM],-1%,28%
CCc1cccc(C)c1NC(=O)Cn1cc2c(n1)CCCC2,x,-1%,x,4%[59 µM],-1%,34%
CCC1CCCCN1C(=O)CSc1nc(-c2ccc(OC)cc2)cc(C(F)(F)F)n1 (stereo unspecified),x,11%[57.1 µM],x,26%[59 µM],18%,65%
C=CCOc1ccc(CNc2ccc3[nH]c(=O)[nH]c3c2)cc1OC,-8%,-27%,5%,45µM*,-11%,6%
CC(C)C[C@@H](CN)NC(=O)c1nc[nH]c1C(=O)N[C@@H](Cc1ccccc1)C(=O)CNC[C@H](C)NC(=O)c1nc[nH]c1C(=O)N[C@@H](CC(=O)O)C(=O)O,x,x,x,x,u,63%
CCOC(=O)C1CCN(C(=O)CCc2nc3sc4c(c3c(=O)[nH]2)CCCC4)CC1,-25%,u,x,50µM*,u,15%
COc1ccc(OC)c(-c2csc(NC(=O)COC(=O)c3ccc(NC(=O)CC#N)cc3)n2)c1,u,40µM*,x,11%[12.7 µM],45µM*,-12%
CCOC(=O)c1cc2c(ccn2C)n1Cc1cc(C)ccc1C,-25%,50µM*,-10%,50µM*,25µM*,u
Cc1ccc(CNC(=O)Nc2ccc(OC(F)(F)F)cc2)n1C,x,u,6%,50µM*,-35%,-3%
CC(C)(C)C1CC=C2C(C#N)=C(N)C(C#N)(C#N)C(c3cccs3)C2C1 (stereo unspecified),x,u,-13%,50µM*,x,x
Cc1cccc(NC(=O)CSc2nnc(-c3cccs3)o2)c1,x,4%,x,-4%[59 µM],-16%,35%
CCOC(=O)N1CCN(S(=O)(=O)c2ccc(C(=O)Nc3sc4c(c3C(N)=O)CC(C)(C)NC4(C)C)cc2)CC1,x,-23%,-6%,50µM*,-21%,23%
C=CCOc1c(Br)cc(/C=C2/C(=O)ON=C2C)cc1OC,x,u,u,32µM*,20µM*,12%
Cc1cc(C)cc(NC2=C(N)C(=O)c3ccccc3C2=O)c1,x,u,18%,1.6µM*,u,-19%
O=C(N/N=C/c1ccccn1)c1ccc(Br)o1,9%,71µM*,18µM*,19%,-28%,32%
Cc1c(NC(=O)c2ccc(Cl)cc2)cc(C(C)C)c(O)c1S(=O)(=O)c1ccccc1,x,-11%,x,-2%[59 µM],-4%,23%
CC(C)(C)C1CCC2(CC1)NC(=S)N(c1ccccc1)N2 (stereo unspecified),8%,-33%,u,7.9µM*,-9%,46%
COc1ccc(C(=O)Cn2c(N3CCOCC3)nc3c2c(=O)n(C)c(=O)n3C)cc1,1%,-2%,21%,0%,x,x
Nc1ccccc1SC/C=C/CSc1ccccc1N,x,-22%,-30%,11µM*,-18%,26%
C[C@H]1C(=O)N(S(=O)(=O)c2ccccc2[N+](=O)[O-])[C@H]1c1ccc(-c2ccccc2)cc1,x,x,14%,x,u,-5%
CN(C)CCN(C(=O)c1cccc(N2C(=O)CCC2=O)c1)c1nc2ccc(Br)cc2s1,x,-5%,2%,u,-10%,10%
